# MCF10A rereplic: inducers of DNA re-replication in MCF 10A breast cells. MCF 10A DNA re-replication, Hoechst nuclear intensity, 48 h. Potency, µM (titrated, usually from 46.1 µM), without a hit: at the highest dose activity, positive = re-replication, usual class: activators. hit rate 2.9% among 350,000. AID 624296; also: % of control where 0% means no effect; nearly all actives have a fitted effect of over 50% in size
# KB-V1 cytotox: kills drug-selected multidrug resistant KB-V1 cells. KB-V1 MDR cells viability, CellTiter-Glo, 72 h. Potency, µM (top dose mostly 46.1 µM), actives largely listed as cytotoxic. hit rate 3.4% among 400,000. AID 1347076; also: % is scaled to controls: 0 for no effect and ±100 for the full control effect; nearly all actives have a fitted effect of over 60% in size
#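 Drug-selected KB-V1 cells, grown in DMEM lacking phenol red with 10% FBS, receive compound titrations; after three days at 37 degrees C, surviving cell ATP is quantified by CellTiter-Glo luminescence and responses normalized and curve-fitted.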
# ELG1 DNA repair: blocks ELG1-dependent DNA repair in HEK293T cells; HEK293T ELG1-luciferase reporter, luminescence, 16 h; DNA damage induced by 5-fluorouridine; Potency, µM (top dose mostly 46.1 µM), for inactives: at the top dose activity change, negative = inhibition, usual class: inhibitors; hit rate 2.3% among 330,000; also: % is scaled to controls: 0 for no effect and ±100 for the full control effect; nearly all actives have a fitted effect of over 55% in size
#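 Quantitative HTS, concentration-response format. 2,000 cells/well co-treated with 5-fluorouridine and compound, 16 hr in 5% CO2 at 37 °C; ONE-Glo luminescence read after 30 min.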
# SW480 rereplic: DNA re-replication induction in SW480 cells. SW480 DNA re-replication, Hoechst DNA content imaging, 48 h. Potency, µM (highest dose often 46.1 µM), without a hit: at the top dose re-replication activation, most hits filed as activators. hit rate 1.8% among 340,000; also: % of control where 0% means no effect; nearly all actives have a fitted effect of over 55% in size
#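 Treated cells incubate 48 hr (37 C, 5% CO2), are stained 40 min with Hoechst, and nuclear fluorescence is enumerated; a rise in nuclei with high DNA signal marks re-replication.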
# KB-3-1 cytotox: kills parental KB-3-1 adenocarcinoma cells. KB-3-1 viability, CellTiter-Glo ATP luminescence, 72 h. Potency, µM (series often up to 46.1 µM), most hits filed as cytotoxic. hit rate 1.4% among 400,000. AID 1347075; also: % is scaled to controls: 0 for no effect and ±100 for the full control effect; nearly all actives have a fitted effect of over 60% in size
#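 72 h, 37 °C compound treatment of KB-3-1 parental cells; CellTiter-Glo added, 10 min, luminescence read. Data corrected against DMSO-only plates and normalized before curve fitting.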
# An asterisk follows results filed as active; i = inactive; u = inconclusive; x = not tested or not shown. Hits are enriched below; roughly 8.2% of the tested compounds scored in any of these assays. Calls follow the shape of the dose curve; as a rule, active = well fitted curve in the direction sought with a large enough effect; inconclusive = small, poorly fitted or top-dose-only effect, or another doubt; inactive = no such curve, though single readings can be large; an effect the other way counts as inactive or inconclusive. Potency is read from the fitted curve at half-maximal effect.
SMILES,MCF10A rereplic,KB-V1 cytotox,ELG1 DNA repair,SW480 rereplic,KB-3-1 cytotox
Cc1nc2c(-c3ccccc3)c[nH]n2c(=O)c1Cc1ccccc1,u,u,u,17%,12µM*
COc1cc(/C=N\NC(C)=O)ccc1OC/C=C/c1ccccc1,1%,u,16µM*,u,u
CCOC(=O)c1cnc(SCc2cccc3ccccc23)nc1N,15%,18µM*,10%,-4%,u
O=C(Nc1cc(C(F)(F)F)ccc1N1CCOCC1)c1ccncc1,12%,i,-27%,-11%,i
Cc1cc(S(=O)(=O)N2CCOCC2)c(C)s1,-4%,u,-10%,-5%,i
Cc1ccc2nc(C)c3c(c2c1)N(c1ccc(F)cc1)CC3,18µM*,u,u,-8%,u
O=C(O)Cc1sc(N/N=C\c2ccccc2)nc1-c1ccccc1,-1%,i,14%,-6%,i
CSc1ccc(/C=C/C(=O)c2ccc(NC(=O)C(C)C)cc2)cc1,u,u,-5%,u,u
COc1c(/C=N/Nc2nc(N3CCCCC3)nc(N3CCCCC3)n2)cccc1[N+](=O)[O-],18%,u,-2%,-4%,i
C=CCOc1ccc2ccccc2c1CNCCCN1CCOCC1,26%,16µM*,1%,3%,i
COc1ccc(-n2c(N)c(C(=O)NCc3ccco3)c3nc4ccccc4nc32)cc1,4%,i,-7%,-4%,i
COC(=O)C1CCN(C(=O)COC(=O)c2cc(-c3ccccc3)nc3ccc(OC)cc23)CC1,4%,i,18µM*,u,i
COc1cc2c(cc1OC)C(c1c(-c3c(Cl)cccc3Cl)noc1C)=NCC2,x,u,x,x,i
COC1CCN(Cc2c(C(=O)N3CCN(C4CCCCC4)CC3)nc3ccccn23)CC1,-3%,i,6%,0%,i
COC(=O)[C@H](Cc1c[nH]c2ccccc12)NCc1cccc(B(O)O)c1,-8%,i,x,4.6µM*,i
CC(=O)c1ccc(N2CCN(S(=O)(=O)c3ccc(-c4coc(C)n4)cc3)CC2)cc1,x,i,x,x,i
COc1cc(C(=O)OCC(=O)N2CCC(Cc3ccccc3)CC2)cc(OC)c1OC,19%,i,u,-2%,i
COc1cccc(CN2CCCC(C(=O)Nc3ccc(-c4cscn4)cc3)C2)c1 (stereo not drawn),1%,21µM*,u,u,u
Cc1nn(Cc2ccc(F)cc2)c(C)c1NC(=O)c1noc2c1CCCCC2,23%,u,18µM*,2%,i
Nc1ccc(Cl)c(S(=O)(=O)Nc2cccc(Cl)c2)c1,0.18µM*,i,7%,-63%,i
O=C(NCc1ccccc1)c1c(Cl)nc(Cl)c(Cl)c1Cl,18µM*,i,u,6.5µM*,16µM*
CC(C)c1ccc(C2C3=C(COC3=O)Nc3cc4c(cc32)OCO4)cc1 (stereo not drawn),u,1.2µM*,15%,u,0.73µM*
O=C(CCn1c(=S)[nH]c2cc3c(cc2c1=O)OCO3)N1CCc2ccccc2C1,x,x,-16%,x,x
COc1ccc(NC(=O)C(c2ccc(C(F)(F)F)cc2)n2c(=O)c(-c3cc4ccccc4[nH]3)nc3ccccc32)cc1 (stereo not drawn),x,i,x,x,i
O=C(O)c1ccccc1Nc1ccccc1C(=O)O,-3%,i,-2%,12%,i
SMILES,MCF10A rereplic,KB-V1 cytotox,ELG1 DNA repair,SW480 rereplic,KB-3-1 cytotox
O=C(Cc1cccc2ccccc12)Nc1nc2ccccc2[nH]1,0%,18µM*,-1%,u,i
CCOc1cc(NC(=S)Nc2cccc(C)c2)c(OCC)cc1NC(=O)CC(C)C,11%,3.3µM*,u,21%,i
COc1ccc(C(=O)Cc2ccc(OC)c(OC)c2)cc1,-4%,23µM*,u,2%,i
Cc1ccc(/C=C2/NC(=O)N(Cc3ccccc3)C2=O)o1,25%,i,-3%,u,i
CCN=C1S/C(=C\c2cc(OCC)c(O)cc2Br)C(=O)N1CC,18µM*,i,18µM*,u,u
COc1cccc(C(=O)Nc2sc3c(c2C#N)CCN(C(C)=O)C3)c1,4.6µM*,u,9%,4.6µM*,5.2µM*
COc1cc2c(cc1OC)C(c1oc(-c3ccc(-c4cc(Cl)ccc4Cl)o3)cc1C)=NCC2,x,i,x,x,u
c1ccc2c(N3CCOCC3)c3c(nc2c1)CCC3,6%,i,-16%,-27%,i
O=C(CSc1nc2cc(Cl)ccc2s1)NC1CCCc2ccccc21 (stereo not drawn),u,16µM*,7%,-4%,i
O=C(c1ccccc1)N(c1ccccc1)c1nccc2ccccc12,7%,i,x,-1%,i
COc1ccc(CNC(=O)Cc2nn(C)c(=O)c3ccccc23)cc1,18%,i,-18%,-5%,u
COc1cc2c(cc1OC)CN(CC(=O)Nc1ccc(C)c(S(=O)(=O)N3CCOCC3)c1)CC2,-2%,i,u,-5%,i
CCOc1ccc2[nH]c(=O)c(CN(Cc3ccco3)C(CC)c3nnnn3Cc3ccccc3)cc2c1 (stereo not drawn),13%,u,u,21%,u
COc1cc(Cl)c(NS(=O)(=O)c2ccc(-c3ccc(=O)[nH]n3)o2)c(OC)c1,-3%,u,28%,3%,i
Cc1onc(-c2c(F)cccc2Cl)c1C(=O)OCC(=O)Nc1cccc(S(=O)(=O)N(C)C)c1,7%,4.1µM*,x,-1%,u
Cc1ccc(NC(=O)c2ccc(NCCN)c([N+](=O)[O-])c2)cc1,5%,i,u,u,u
O=C(c1cnc2ccc3ccccc3c2c1)c1cc(F)ccc1O,u,3.7µM*,18%,3.7µM*,u
CC(C)(C)NC[C@H](O)CSc1nc(-c2ccc(C(N)=O)s2)cs1,0%,x,x,-3%,x
Cn1c(=O)nc2n(-c3ccc(Cl)c(Cl)c3)c3cc(Cl)ccc3cc-2c1=O,x,i,x,x,i
CC(=O)N/C(=C\c1ccccc1)C(=O)OC(C)C(=O)Nc1ccccc1F (stereo not drawn),-3%,i,8%,-9%,i
COc1ccc2[nH]c3c(c2c1)CCN1C(=O)C(CC(=O)NCC24CC5CC(CC(C5)C2)C4)C[C@H](C(=O)N2CCCCC2)[C@@]31C (stereo partly drawn),u,u,13µM*,1%,u
CS(=O)(=O)N(CC(=O)N1CCN(Cc2ccc3c(c2)OCO3)CC1)Cc1ccc(Cl)cc1,-1%,u,12µM*,12%,u
COC(=O)c1[nH]c2ccc(F)cc2c1NS(=O)(=O)c1ccc(OC)cc1,7.3µM*,7.3µM*,u,4.6µM*,2.6µM*
COc1cc(/C=C2/SC(=NCc3ccccc3)N(Cc3ccccc3)C2=O)ccc1O,5.8µM*,u,-19%,5%,i
C#CCN[C@@H]1CCc2ccccc21,0%,x,x,1%,x
CCOC(=O)c1cccc(NC(=O)C2CCCN(S(=O)(=O)c3ccc4c(c3)oc(=O)n4C)C2)c1 (stereo not drawn),x,i,x,x,i
COc1ccc(CN(CC(O)COCc2ccccc2)S(=O)(=O)c2ccccc2Br)cc1 (stereo not drawn),u,i,u,44%,i

# High-throughput results from PubChem BioAssay.
